Tau fibril FP: blocks human tau fibril formation measured by polarization. P10636. AID 1468. Potency, µM (doses to about 57.7 µM), for the others: top-dose activity, negative = inhibition, actives largely listed as inhibitors. 0.39% of 280,000 active. K18 P301L tau heparin fibrillization, Alexa594 FP, 6 h; further: nearly all actives have a fitted effect of over 55% in size
Target sequence (P10636 561-689 P618L limits assumed): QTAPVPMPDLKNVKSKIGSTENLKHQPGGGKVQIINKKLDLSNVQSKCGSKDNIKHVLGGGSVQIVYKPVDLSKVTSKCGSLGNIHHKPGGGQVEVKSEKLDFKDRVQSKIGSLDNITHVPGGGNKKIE
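K18 P301L tau (15 uM unlabeled/0.24 uM Alexa 594-labeled, final) + compound + heparin 20 uM final; 100 mM NaOAc pH 7; 6 hr 37 C; ThT 30 uM final added, 1 hr RT; FP ex 555/em 632 nm.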
Tau ThT inhib: tau fibrillization inhibition (ThT binding); Potency, µM (doses to about 57.4 µM), for the others: top-dose activity, negative = inhibition, hits mostly inhibitors; recombinant tau K18 P301L, heparin-induced fibrillization, ThT fluorescence; AID 1460; P10636; 2.1% of 270,000 active; further: nearly all actives have a fitted effect of over 55% in size
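Using a mix of unlabeled (15 uM) and Alexa 594-labeled (0.24 uM) tau K18 P301L, heparin-triggered fibrillization over 6 hr at 37 C was scored by ThT fluorescence.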
KDM4E inh: inhibitors of human JMJD2E histone demethylase. B2RXH2. JMJD2E catalytic domain, FDH-coupled NADH fluorescence (FDH is formaldehyde dehydrogenase). Potency, µM (titrated, usually from 57.1 µM), for inactives: at the highest dose activity change, negative = inhibition, usual class: inhibitors. 1.6% of 230,000 active; active means well fitted inhibition curve with a large enough effect, not every such curve was filed as active; inconclusive means small, poorly fitted or top-dose-only effect, or another doubt; inactive means no such curve, though single readings can be large or run the other way;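 further: 0% = wells with enzyme and -100% = buffer wells without enzyme; nearly all actives have a fitted effect of over 50% in size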
TexasRed fluor: counter-screen for TRb-SRC2 inhibitors: fluorescence interference; TRb/SRC2 Texas Red total fluorescence interference; Potency, µM (highest dose often 106 µM), for the others: at the top dose fluorescence change, negative = quenching; 0.29% of 280,000 active; active means well fitted curve in either direction with a large enough effect; inconclusive means small, poorly fitted or top-dose-only effect
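Flags fluorescent or light-absorbing compounds by total fluorescence, S + 2P, at 555 nm excitation and 632 nm emission. Mixture: 20 nM Texas Red SRC2 peptide, 0.6 uM human TRb LBD, 1 uM T3, 5% DMSO; compound exposure 5 h at ambient temperature.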
TRb SRC2 PPI: TRbeta-SRC2 interaction inhibition; AID 1469; P10828; Potency, µM (doses to about 106 µM), for inactives: at the top dose activity change, negative = inhibition, most hits filed as inhibitors; TRbeta-SRC2 peptide binding, fluorescence polarization; receptor liganded with 1 µM T3; 0.065% of 280,000 active;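 further: plate controls were bound peptide for no effect and peptide without receptor for full effect; nearly all actives have a fitted effect of over 50% in size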
Target sequence (P10828 whole entry, looked up): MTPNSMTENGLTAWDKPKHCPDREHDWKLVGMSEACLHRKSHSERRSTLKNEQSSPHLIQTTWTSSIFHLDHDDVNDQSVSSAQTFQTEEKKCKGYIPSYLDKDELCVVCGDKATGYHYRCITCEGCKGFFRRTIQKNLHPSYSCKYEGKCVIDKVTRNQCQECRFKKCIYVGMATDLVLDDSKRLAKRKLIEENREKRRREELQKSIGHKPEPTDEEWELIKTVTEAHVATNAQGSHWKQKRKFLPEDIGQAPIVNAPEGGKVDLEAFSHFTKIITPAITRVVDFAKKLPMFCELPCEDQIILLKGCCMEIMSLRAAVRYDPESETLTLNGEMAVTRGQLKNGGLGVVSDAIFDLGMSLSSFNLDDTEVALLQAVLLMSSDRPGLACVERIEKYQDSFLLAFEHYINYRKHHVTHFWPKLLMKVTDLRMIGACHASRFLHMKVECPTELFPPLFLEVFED
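Each compound concentration gave % activity, normalized to unbound and bound Texas Red SRC2 controls, from polarization read after 5 hr ambient incubation with T3-loaded human TRb LBD.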
Tau fluor cs: counter-screen for tau fibril formation inhibitors | tau K18 P301L (four-repeat tau fragment) Alexa594 fluorescence, heparin fibrillization | Potency, µM (doses to about 57.7 µM), for inactives: at the highest dose activity change, negative = decrease | 0.93% of 280,000 active; further: nearly all actives have a fitted effect of over 55% in size
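Human K18 P301L tau (15 uM unlabeled plus 0.24 uM Alexa 594-labeled, final) in 100 mM sodium acetate pH 7 was mixed with compound and 20 uM heparin and incubated 6 hr at 37 C.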
* = called active by the depositor; u = inconclusive; x = not tested or not shown; [ ] = remark or other dose. Compounds with a hit are over-represented: about 3.5% of the library has one in this group of screens. Unless noted, the call rests on the fitted dose curve; in most records, active means well fitted curve in the direction sought with a large enough effect; inconclusive means small, poorly fitted or top-dose-only effect, or another doubt; inactive means no such curve, though single readings can be large; an effect the other way counts as inactive or inconclusive. Unless noted, on the % scale 0 is the no-effect control and ±100 the full control effect; potency means the concentration at half of the fitted maximal effect.

SMILES	Tau fibril FP	Tau ThT inhib	KDM4E inh	TexasRed fluor	TRb SRC2 PPI	Tau fluor cs
O=c1[nH]c2ccc(NCc3ccc(-c4ccc(Cl)cc4)o3)cc2[nH]1	6%	-19%	x	100µM*[quencher]	u	-17%
CCN1CC2=C(OC(N)=C(C#N)C2c2ccccc2)/C(=C\c2ccccc2)C1 (configuration not stated)	-8%	u	u	45µM*[fluorescent]	45µM*	-13%
CC(=O)Nc1cccc(C(=O)OC(C(=O)c2ccc(C)cc2)c2ccccc2)c1 (configuration not stated)	14µM*	13%	2%	-7%	6%	u
CCN(CC)c1ccc(/C=N/O)cc1	1%	-12%	u	0%	3%	-10%
CCCC(=O)N(c1ccc2oc(=O)sc2c1)S(=O)(=O)c1cccs1	u	32µM*	4%	-1%	-8%	-23%
COc1ccc(-c2cc(C(=O)Nc3sc4c(c3C#N)CCCC4)no2)cc1OC	-12%	u	x	6%	-2%	-17%
CC1(C)Oc2ccc(C#N)cc2[C@@H](OC2=CC(=O)CC2)[C@@H]1O	-1%	-8%	x	-1%	-4%	-10%
C/C=C/c1ccc2oc(-c3ccc(O)cc3)c(C)c2c1	u	18µM*	u	-1%	-4%	14µM*[quencher]
CC1CCN(S(=O)(=O)c2cn(CC(=O)Nc3ccc(F)c(Cl)c3)c(=O)c3ccccc23)CC1	10µM*	-7%	x	-1%	-1%	u
Cc1nc(-c2ccc(S(=O)(=O)Nc3ccc(Br)cc3Cl)s2)cs1	-3%[0.0958 µM]	x	-8%	-1%	9%	6%[0.0958 µM]
Cn1cc(CNCc2cn[nH]c2-c2ccc(F)cc2)c(-c2ccc3c(c2)OCCO3)n1	-6%	-7%	5%	-2%[53 µM]	5%[53 µM]	-8%
COc1ccc(Nc2ncc(C(=O)N3CCN(c4cccc(Cl)c4)CC3)c3ccccc23)cc1	13%	-15%	x	-2%	0%	u
CC1=C(/C=C/C(=O)O)C(C)(C)CCC1	2%	-4%	0%	-2%	0%	-2%
O=C(/C=C/c1ccc(S(=O)(=O)N2CCOCC2)cc1)N1CCN(c2ccc(F)cc2)CC1	2%	-12%	1%	1%	3%	-19%
COc1cccc(/C=N/Nc2nc3ccccc3[nH]2)c1O	13%	u	4.5µM*	-16%	3%	-30%
COc1ccc(C(=O)CSC#N)cc1OC	u	16µM*	11%	-1%	-1%	-9%
Cn1c2c(c(=O)n(C)c1=O)C(c1ccccc1F)C(C#N)=C(N)O2 (configuration not stated)	u	20µM*	u	0%	2%	-19%
O=C(N/N=C/c1ccc(OCc2ccccc2)cc1)c1ccncc1	-13%	u	-20%	-2%	-5%	-19%
O=C(/C=C/c1cn(CC(O)CN2CCCCCC2)c2ccccc12)c1ccccc1 (configuration not stated)	-6%	u	x	-5%	-2%	u
CCOC(=O)c1ccc(NC(=O)c2c(NCc3sccc3C)sc3c2CCCCC3)cc1	-21%	32µM*	x	-10%	-4%	-28%
N#CC1=C2SCN(Cc3ccco3)CN2C(=O)CC1c1ccc(Cl)cc1 (configuration not stated)	u	18µM*	u	-2%	-2%	-21%
Cc1ccccc1-c1nnc(SCC(=O)N(C)c2ccccc2)o1	4%	-7%	x	-11%	-2%	-14%
O=C(NCc1ccccc1Br)C1CCCN(C(=O)N2CCOc3ccccc32)C1 (configuration not stated)	u	12%	x	u	6%	u
Cc1[nH]c2ccccc2c1C(=O)CSC(=S)N1CCCCC1	40µM*	u	-1%	-7%	-2%	22µM*[quencher]
NC(=O)c1ccsc1NC(=O)c1ccc(N2CCCC2=O)cc1	-3%	u	-29%	0%	-5%	-26%
SMILES	Tau fibril FP	Tau ThT inhib	KDM4E inh	TexasRed fluor	TRb SRC2 PPI	Tau fluor cs
CC(=O)N1CCN(c2ccc(Nc3ncnc4c3oc3ccccc34)cc2)CC1	3%	4.5µM*	u	-11%	0%	u
O=C1c2ccccc2-c2onc3ccc(NCCCn4ccnc4)c1c23	20µM*	11µM*	2%	45µM*[fluorescent]	16µM*	u
CC1CC(C)CN(c2ccc([N+](=O)[O-])cc2-c2nn[nH]n2)C1 (configuration not stated)	-7%	-15%	3.2µM*	-1%	1%	2%
O=C(COC(=O)c1c2c(nc3ccccc13)/C(=C/c1ccco1)CC2)NC1CCCC1	-13%	u	25µM*	u	17%	u
O=C(O)CCc1nn2c3ccccc3n(CC(=O)c3ccccc3)c2nc1=O	-1%	-11%	u	3%	-4%	-10%
O=C(c1ccc(Cl)cc1Cl)n1nnc2ccccc21	x	x	x	u	-15%	x
COc1ccc(N2C(=O)[C@H]3[C@@H](C2=O)C2c4ccccc4C=NN2[C@H]3C(=O)C(C)(C)C)cc1 (some centres not stated)	12%	x	-15%	-2%	8%	-20%
Cc1ccc(S(=O)(=O)N2CCCC2C(=O)OCc2ccccc2)cc1 (configuration not stated)	0%	-5%	8%	1%	-3%	-5%
COc1cc(C/C=C\c2ccccc2)c(OC)cc1O	u	20µM*	u	-3%	7%	u
COc1cc(/C=C(\C#N)C(=O)c2ccc(O)c(O)c2)cc(I)c1O	3%	8.9µM*	10µM*	-6%	-5%	u
O=C(CSC1=N/C(=C/c2ccco2)C(=O)N1c1ccc(OC(F)F)cc1)NC1CCS(=O)(=O)C1 (configuration not stated)	u	28µM*	0%	2%	11%	-25%
O=CN/N=C/c1c(O)ccc2ccccc12	-8%	-3%	11µM*	-4%	1%	-9%
COC(=O)c1ccc(S(=O)(=O)N2CCCCCC2)cc1	-2%	1%	6%	-2%	-2%	2%
COc1ccccc1NC1=C(N2CCCCC2)C(=O)c2ccccc2C1=O	u	13µM*	-25%	3%	2%	u

Source: PubChem BioAssay
